Source: PubChem BioAssay AID2279 (Southern Research Specialized Biocontainment Screening …, 2010)
Entries with a potency or affinity are not part of this list.

Experiment: CCR5-tropic HIV-1 fusion blockers – cell-based, CCR5-tropic Env, dose response (AID 2279)
Conditions: CCR5-tropic HIV-1 Env, reporter read-out; series mostly up to 50 µM; inhibition: at the top concentration; call rule not given here

inhibition, inactive:
COc1cc(/C=C2\C(=N)N3N=C(S(C)(=O)=O)SC3=NC2=O)ccc1OS(=O)(=O)c1ccccc1 9.44%, COc1cc(/C=C(\C#N)c2nc3ccc(C)cc3[nH]2)cc([N+](=O)[O-])c1O -16.1%, O=C1NC(=O)/C(=C/c2ccc(-c3cc(C(=O)O)ccc3Cl)o2)S1 4.39%, O=C(O)c1cccc(N/N=C/c2cc(Br)cc(Br)c2O)c1 11.8% [at 25 µM], O=C(Nc1ccc(C(=O)O)cc1)/C(=C\C=C\c1ccccc1)NC(=O)c1cccc(Br)c1 -5.24%, Cc1ccc(C)c(S(=O)(=O)/N=C2\C=C(NS(=O)(=O)c3ccccc3)C(=O)c3ccccc32)c1 32.6%, COc1cc(/C=C2/C(=N)N3C(=NC2=O)SN=C3S(C)(=O)=O)ccc1OS(=O)(=O)c1ccccc1 25.4%, N#Cc1c(SCC(=O)Nc2nc3ccc(Br)cc3s2)sc2c(O)cc(=O)[nH]c12 -35.2%, Cc1ccc(NS(=O)(=O)c2ccc(N/N=C/c3ccccc3OCC(=O)O)c([N+](=O)[O-])c2)c(C)c1 -0.66%, O=C(O)COc1ccc(Br)cc1C(c1c(C(=O)O)[nH]c2ccccc12)c1c(C(=O)O)[nH]c2ccccc12 6.84%, COc1ccc(O)c(C(=O)c2cc(SCC(=O)O)c3nc4sc5c(c4c(=O)n3c2)CCCC5)c1 36%, CCOc1ccc2nc(NC(=O)CSc3nc(-c4ccccc4)c(C#N)c(=O)[nH]3)sc2c1 9.5%, CCCCCC(=O)Cc1cc(O)cc2c1C(=O)Oc1cc(O)c(C(=O)O)c(CCCCC)c1O2 28.4%, CS(=O)(=O)C1=NSC2=NC(=O)/C(=C\c3cccn3-c3ccc(Cl)cc3)C(=N)N21 -11.3%, CC(/C=C1\SC(=S)N(c2ccc(C(=O)O)cc2)C1=O)=C\c1ccccc1 -3.04%, O=C(O)c1cc(NC(=O)c2ccc(Br)cc2)cc(NC(=O)c2ccc(Br)cc2)c1 30.4%, O=C(Nc1cc(C(=O)Nc2ccccc2C(=O)O)cc(C(=O)Nc2ccccc2C(=O)O)c1)c1ccccc1 15.2%, CC1=NN(c2ccc(C(=O)O)cc2)C(=O)/C1=C\c1ccc(OC(=O)c2cccs2)cc1 9.07%, C=CCOc1ccc(C(c2c(C(=O)O)[nH]c3ccccc23)c2c(C(=O)O)[nH]c3ccccc23)cc1 -3.52%, CN1C(=O)/C(=C/c2ccc(C(=O)Nc3ccc(O)cc3C(=O)O)cc2)SC1=S 4.53%, CC(c1ccccc1)N1C(=O)c2ccc(C(=O)Nc3ccccc3C(=O)O)cc2C1=O (centres undefined) 3.54%, O=C(O)CN1C(=O)/C(=C\c2cc(Br)ccc2OCc2ccccc2Cl)SC1=S 7.33%, COc1cc(OC)c2c(O)c3c(c(-c4c5c(c(O)c6c(OC)cc(OC)cc46)CO[C@@H](C)[C@H]5O)c2c1)[C@H](O)[C@H](C)OC3 6.59%, Cc1ccc(-n2cccc2/C=C2/C(=N)N3C(=NC2=O)SN=C3S(C)(=O)=O)cc1Cl 0.44%, COc1ccc(/C=C2/SC(=S)N(CC(=O)O)C2=O)cc1OCc1ccc(Cl)cc1 1.03%, O=C(O)c1[nH]c2ccccc2c1C(c1cc(Br)ccc1O)c1c(C(=O)O)[nH]c2ccccc12 -15.4%, CCS(=O)(=O)C1=NN2C(=N)/C(=C\c3ccc(OCCOc4cccc(OC)c4)c(OC)c3)C(=O)N=C2S1 6.77%, Cc1c(CCC(=O)O)c(=O)oc2c(C)c3occ(-c4ccc(Br)cc4)c3cc12 4.8%, CCCOc1ccc(C(=O)NNC(=S)NC(=O)c2cc(-c3ccc(Cl)cc3)nc3ccccc23)cc1 -2.5%, CCOC(=O)C1=C(C)N=c2s/c(=C/c3ccc(OCC(=O)O)cc3)c(=O)n2C1c1ccc(SC)cc1 (centres undefined) 17.9%, C=CCOC(=O)C1=C(C)N=c2s/c(=C3\C(=O)N(CC(=O)O)c4ccccc43)c(=O)n2C1c1ccc(OC)cc1 (centres undefined) 6.53%, CCC(C)(C)C1CCc2c(sc(NC(=O)c3ccccc3C(=O)O)c2C#N)C1 (centres undefined) -10.8% [at 25 µM], COc1ccc(-c2nn(-c3ccccc3)cc2/C=C\C(=O)Nc2ccc(C(=O)O)cc2)cc1 31.8%, Cc1ccc(NC(=O)COc2cccc(/C=C3\SC(=S)N(CCC(=O)O)C3=O)c2)cc1Cl 14.1%
